About 83,000 compounds went through this panel and 20% of them were active in at least one assay; those are over-represented in the sample as a whole.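 Values shown are percent growth following 48 h exposure of cells in 96-well plates to a single concentration of compound; below 10 was considered active.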 The source made the active and inactive calls.
Tests used:
Test in all cases: NCI-60 one-dose screen, 48 h (100 = growth as untreated, 0 = no growth, -100 = all killed)
Details in all cases: 10 µM unless noted
HCT-15 colon = system: HCT-15 colon
HT29 colon = system: HT29 colon
SNB-75 CNS = system: SNB-75 CNS
SNB-19 CNS = system: SNB-19 CNS
U251 CNS = system: U251 CNS
PC-3 prostate = system: PC-3 prostate
SK-MEL-5 melanoma = system: SK-MEL-5 melanoma
UACC-62 melanoma = system: UACC-62 melanoma
LOX IMVI melanoma = system: LOX IMVI melanoma
SK-MEL-28 melanoma = system: SK-MEL-28 melanoma
SK-MEL-2 melanoma = system: SK-MEL-2 melanoma
EKVX NSCLC = system: EKVX NSCLC
SN12C renal = system: SN12C renal
UO-31 renal = system: UO-31 renal
TK-10 renal = system: TK-10 renal
ACHN renal = system: ACHN renal
CAKI-1 renal = system: CAKI-1 renal
A498 renal = system: A498 renal
CCRF-CEM leukemia = system: CCRF-CEM leukemia
MOLT-4 leukemia = system: MOLT-4 leukemia

Measured: growth

O=C(Nc1ccc([N+](=O)[O-])cc1)c1cc2ccccc2cc1O
inactive: HT29 colon 24.4% | SNB-19 CNS 23.7%
active: HCT-15 colon 0.0174% | SNB-75 CNS -6.38% | U251 CNS 2.66% | PC-3 prostate -11.2% | SK-MEL-5 melanoma -86.8% | UACC-62 melanoma -28.8% | LOX IMVI melanoma -1.01% | SK-MEL-28 melanoma 7.4% | SK-MEL-2 melanoma -66.7% | EKVX NSCLC 2.38% | SN12C renal 1.45% | UO-31 renal -7.29% | TK-10 renal -19.5% | ACHN renal -6.44% | CAKI-1 renal -13.7% | A498 renal -42.5% | CCRF-CEM leukemia 1.14% | MOLT-4 leukemia -7.97%

COc1cc(/C=C/c2cc(/C=C/c3ccc(O)c(OC)c3)n(C(=O)c3ccccc3Br)n2)ccc1O
inactive: HCT-15 colon 16.2% | SNB-75 CNS 27.3% | SNB-19 CNS 36.2% | U251 CNS 35.1% | PC-3 prostate 12.9% | SK-MEL-28 melanoma 28.6% | EKVX NSCLC 30.6% | SN12C renal 14.2% | UO-31 renal 23.9% | TK-10 renal 65% | ACHN renal 25.1% | A498 renal 56.4%
active: HT29 colon 0.381% | SK-MEL-5 melanoma -1.91% | UACC-62 melanoma 3.48% | LOX IMVI melanoma 9.29% | SK-MEL-2 melanoma -0.325% | CAKI-1 renal -34.8% | CCRF-CEM leukemia 3.52% | MOLT-4 leukemia -6.53%

CCCCCCCC/C=C/CCCCCCCC1=NC(C)(C)CN1C(C)C
inactive: SNB-75 CNS 25.5% | SNB-19 CNS 46.4% | EKVX NSCLC 10.6% | SN12C renal 16.8% | CAKI-1 renal 31.2% | A498 renal 65.7%
active: HCT-15 colon -45.1% | HT29 colon -51.3% | U251 CNS -76.1% | PC-3 prostate -74.4% | SK-MEL-5 melanoma -86.3% | UACC-62 melanoma -60.5% | LOX IMVI melanoma -81.2% | SK-MEL-28 melanoma -82.8% | SK-MEL-2 melanoma -63.9% | UO-31 renal -17.4% | TK-10 renal -14.8% | ACHN renal -78.3% | CCRF-CEM leukemia -43.4% | MOLT-4 leukemia -63.2%

COc1cc(C)c(Cl)cc1C1=NN(c2ccc(S(N)(=O)=O)cc2)C(/C=C/c2ccccc2)C1 (stereo not given)
inactive: HCT-15 colon 35.1% | HT29 colon 23.2% | SNB-75 CNS 65.2% | SNB-19 CNS 38.6% | U251 CNS 18.3% | SK-MEL-5 melanoma 64.9% | UACC-62 melanoma 39.8% | LOX IMVI melanoma 51.6% | SK-MEL-28 melanoma 88.1% | SK-MEL-2 melanoma 74.6% | EKVX NSCLC 49.3% | SN12C renal 20.6% | UO-31 renal 44.9% | TK-10 renal 46% | ACHN renal 15% | CAKI-1 renal 59.5% | A498 renal 64.4% | CCRF-CEM leukemia 54.5% | MOLT-4 leukemia 49.9%
active: PC-3 prostate 7.54%

COc1ccc(/C=C(\C#N)c2cc(OC)c(OC)c(OC)c2)cc1
inactive: HCT-15 colon 15.2% | SNB-75 CNS 30.3% | SNB-19 CNS 43% | U251 CNS 15.4% | PC-3 prostate 28% | UACC-62 melanoma 36.2% | LOX IMVI melanoma 27% | SK-MEL-28 melanoma 56.6% | SK-MEL-2 melanoma 64.7% | EKVX NSCLC 54.7% | SN12C renal 27.9% | UO-31 renal 28.5% | TK-10 renal 74.1% | ACHN renal 24.7% | CAKI-1 renal 41.4% | CCRF-CEM leukemia 14.9%
active: HT29 colon 6.29% | SK-MEL-5 melanoma -37.4% | A498 renal 7.06% | MOLT-4 leukemia 8.39%

Reference: PubChem BioAssay (NCI)
